# hcDAF-12 act = H. contortus DAF-12 nuclear receptor activators, primary screen, cell-based, luminescence, HEK293, lit1-tk-luc reporter. HEK293 hcDAF-12 lit1-tk-luc reporter; 0% DMSO, 100% Δ7-dafachronic acid. activation, % at 6.8 µM. 370,000 compounds, 1.4% hits. AID 652067, 2013;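 active = activation above the mean of all tested compounds plus 3 SD, cut at about 5.5% in these data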;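 also: 100% = response to 3 µM Δ7-dafachronic acid high control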
# DAX1 inh-1 = DAX1 (NR0B1) inhibitors on StAR promoter, primary screen, cell-based, luminescence, SF-1 (NR5A1), full-length DAX-1; 370,000 compounds, 1.1% hits; AID 652010, 2013; HEK293T StAR-luciferase reporter, SF-1/DAX-1 repression relief; inhibition, % at 6.8 µM;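 active = inhibition above the mean over all tested compounds plus 3 SD, cut at about 3.6% in these data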;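 also: 0% = DAX-1 cells with DMSO and 100% = cells lacking DAX-1 with DMSO; higher inhibition means more luminescence from relief of DAX-1 repression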
# DAX1 inh-2 = DAX1 (NR0B1) inhibitors, primary screen, cell-based, HEK293, Gal4-DAX1, luciferase luminescence; HEK293 Gal4-DAX1 luciferase reporter; AID 504766, 2011; inhibition, % at 6.75 µM; 340,000 compounds, 0.99% hits;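 active = inhibition above the mean over all tested compounds plus 3 SD, cut at about 4.2% in these data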;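 also: 0% = DAX1-transfected cells with DMSO and 100% = empty-vector control cells with DMSO; inhibition shows as a rise in luminescence from relieved DAX1 repression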
# Target sequence (P51843 207-470 limits assumed): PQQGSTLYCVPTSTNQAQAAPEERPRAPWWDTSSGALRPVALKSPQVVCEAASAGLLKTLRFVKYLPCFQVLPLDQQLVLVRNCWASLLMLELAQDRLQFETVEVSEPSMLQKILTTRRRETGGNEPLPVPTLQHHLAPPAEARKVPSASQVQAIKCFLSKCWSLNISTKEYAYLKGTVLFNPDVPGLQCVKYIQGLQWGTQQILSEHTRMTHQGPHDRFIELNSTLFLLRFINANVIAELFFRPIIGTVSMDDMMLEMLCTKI
# ssDAF-12 act = S. stercoralis DAF-12 nuclear receptor activators, primary screen, cell-based, luminescence, HEK293, GRIP1 co-expression, lit1-tk-luc; AID 652126, 2013; 370,000 compounds, 1% hits; activation, % at 6.8 µM; Nuclear hormone receptor DAF-12 (Strongyloides stercoralis); HEK293 ssDAF-12/GRIP1 lit1-tk-luc reporter; % of 3 µM dafachronic acid response;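 active = activation above the mean over all tested compounds plus 3 SD, cut at about 0.9% in these data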;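 also: 0% = DMSO-only wells and 100% = 3 µM delta7-dafachronic acid wells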
# PolyA inhibitor = polyadenylation inhibitors in yeast reporter cells, primary screen, luminescence, S. cerevisiae | S. cerevisiae SKY197-pL101 polyadenylation reporter, beta-gal luminescence; efflux-impaired pdr1/pdr3 knockout yeast; score 100 = 6 SD above DMSO | activity score, % at 12 µM | 300,000 compounds, 0.02% hits | AID 1875, 2009;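 active = lowest replicate activity score at least 50, where 100 means six control SD above control mean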;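 also: yeast exposed to compound for 9 h at 30 °C; higher score means more reporter readthrough which indicates perturbed polyadenylation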
# hgDAF-12 ag = H. glycines DAF-12 receptor agonists, primary screen, cell-based, luminescence, HEK293, GAL4 fusion, UAS-luciferase; Nuclear hormone receptor DAF-12 (Heterodera glycines), GAL4 fusion; HEK293 GAL4-hgDAF12 UAS-luciferase reporter, agonist luminescence; normalized to butyrate control; activation, % at 6.8 µM; 370,000 compounds, 1.8% hits;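 active = activation above a cutoff set at the mean of all screened compounds plus 3 SD, cut at about 10% in these data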;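 also: 0% = DMSO wells and 100% = sodium butyrate wells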
# * = called active by the depositor; nt = not tested or not shown. Most compounds without a hit are left out; they make up all but 4.1% or so of the library.
SMILES,hcDAF-12 act,DAX1 inh-1,DAX1 inh-2,ssDAF-12 act,PolyA inhibitor,hgDAF-12 ag
N#CCC[C@@H]1CC[C@]2(CCCN(Cc3ccccn3)C2)O1,-2,2,nt,0,nt,0
Cc1cc([P+](=O)O)c(C)n1-c1ccc(Br)cc1,5,0,0,1.5*,3,1
Cc1c2cnn(CC(=O)N3CCC4(CC3)OCCO4)c(=O)c2c(C)n1Cc1ccccc1Cl,-2,1,0,-1,-6,2
CSc1ncc(/C=C2/C(=O)NC(=O)N(c3ccc(C(C)C)cc3)C2=O)cn1,6.4*,0,0,0,1,0
COc1cc2c(c(OC)c1OC)-c1ccc(O)c(=O)cc1C(NC(C)=O)CC2 (centres undefined),1,1,6.4*,0,6,-5
Nc1ccccc1C(=O)OCc1ccc([N+](=O)[O-])cc1,2,0,-1,-1,-12,11*
C[C@H]1CC[C@@H]2[C@@H](C)[C@H]3[C@H](C[C@H]4[C@@H]5CC=C6C[C@@H](O[C@@H]7O[C@H](CO)[C@H](O)[C@H](O[C@@H]8O[C@H](CO)[C@@H](O)[C@H](O)[C@H]8O)[C@H]7O[C@@H]7O[C@@H](C)[C@H](O)[C@@H](O)[C@H]7O)CC[C@]6(C)[C@H]5CC[C@]34C)N2C1,-2,-2,4.3*,-1,19,-7
CC(=O)O[C@@H]1/C=C/[C@](C)(O)C[C@@H](C)C/C=C/[C@H]2[C@H](O)C(C)=C(C)[C@H]3[C@H](Cc4ccccc4)NC(=O)[C@@]123,nt,nt,nt,nt,-17,nt
CCC(C)N1C(=O)/C(=C\c2ccc(N3CCCCCC3)cc2)C(=O)NC1=S (centres undefined),0,-2,-1,5.5*,2,1
CC1CN1c1cc2c(c3c1ccn3C)C1CCC2C1 (centres undefined),0,-2,nt,-1,nt,-1
Cc1ccc(N)c(C(=O)c2ccc(Br)cc2)c1,0,0,1,-1,-10,6
CS(=O)(=O)c1ccc(C2=C(CNC(=O)c3cccnc3)[C@H]3CC[C@@H](C2)N3Cc2ccccc2)cc1,0,2,0,-1,nt,-2
COc1cc(C2c3cc4c(cc3CC3COC(=O)C32)OCO4)cc(OC)c1OC (centres undefined),-2,4.4*,-3,-1,nt,-5
COc1ccc2c(c1)C(NC(C)=O)CCc1cc(OC)c(OC)c(OC)c1-2 (centres undefined),0,3.9*,1,0,nt,-3
CCCC(=O)NC1=C(N2CC2)C(=O)C(NC(=O)CCC)=C(N2CC2)C1=O,1,-1,-1,-1,nt,-4
CC1CCCCN1Cc1c[nH]c2ccccc12 (centres undefined),5,0,2,0,16,0
O=C(N/N=C/c1c(O)n(CCC2=CCCCC2)c(=O)[nH]c1=O)c1ccccc1,2,2,0,0,6,7
Cc1nn(Cc2ccccc2)c(C)c1C=C1C(=O)NC(=S)NC1=O,6.1*,0,0,-1,19,-1
CN1C(=O)NC(=O)/C(=C\C=C\c2ccccc2[N+](=O)[O-])C1=O,5,0,nt,1.4*,nt,3
CCc1c(C)nc(N)nc1N1N=C1SCC(=O)OC,0,0,1,-2,-3,1
CCCC12CN3CCN(C1)CC(CCC)(C3)C2=O,0,-1,1,-1,-7,-1
COc1cc2oc(=O)c(CC(=O)N3C[C@H]4C[C@@H](C3)c3cccc(=O)n3C4)c(C)c2cc1Cl,-1,1,4.8*,-1,nt,6
O=c1c2ccccc2nc(-c2ccccc2)n1-c1cccnc1,2,-1,1,0,14,2
COc1cc(C(=O)O)cc(OC)c1OC,-2,0,8.4*,-1,nt,2
Cc1cccc(OCC(O)CN2CC2)c1 (centres undefined),1,1,2,0,nt,4
SMILES,hcDAF-12 act,DAX1 inh-1,DAX1 inh-2,ssDAF-12 act,PolyA inhibitor,hgDAF-12 ag
COc1ccccc1N1CCN(Cc2ccc(Br)s2)CC1,-1,-1,6.5*,1,-13,1
O=C1NC(=O)N(Cc2ccccc2)C(=O)/C1=C/N1CCCc2ccccc21,5.8*,0,3,0,11,4
O=C1NC(=O)N(Cc2ccccc2)C(=O)/C1=C\C=C\c1ccco1,2,1,0,-1,8,4
Cc1ccccc1CCNCc1cc2cccc(C)c2[nH]c1=O,3,0,5.6*,1.0*,-5,-2
O=C(c1cc2cc3ccc(Cl)cc3nc2o1)N1CCC2(CC1)OCCO2,0,0,0,0,-20,-1
CCOC(=O)[C@]12Cc3ccccc3[C@H]1N(C(C)C)C(=O)c1ccccc12,-1,4.5*,nt,-1,nt,-2
Cc1c(C(c2ccccc2Cl)c2c(O)c3ccccc3oc2=O)c(=O)n(-c2ccccc2)n1C (centres undefined),-1,0,4.3*,-1,15,-2
Fc1ccccc1CCNCc1cccc2ccccc12,1,0,-1,-2,-6,0
N#Cc1ccccc1Cn1cc(C(=O)c2ccccc2F)c2ccccc21,1,0,-1,-1,-9,0
COC(=O)CSC1=NN1c1cc(C)nc(N)n1,0,0,4.7*,-2,2,1
O=C(NC(=O)c1c(F)cccc1F)Nc1cc(Cl)c(F)c(Cl)c1F,0,0,1,0,-3,2
Cc1c(C(c2ccc(F)cc2)c2c(O)c3ccccc3oc2=O)c(=O)n(-c2ccccc2)n1C (centres undefined),-2,0,2,-1,-10,-3
CN(C)c1ccc(CCN2CCOCC2)cc1,3,1,1,1.2*,12,11*
CC1CCCCN1CC(O)c1c[nH]c2ccccc12 (centres undefined),6.4*,0,4,0,13,1
CCCCN1C(=O)NC(=O)C2(Cc3c(nc4ccccn4c3=O)N3CCc4ccccc4C32)C1=O (centres undefined),6.0*,0,-1,0,-20,0
